Test systems include SR leukemia; RPMI-8226 leukemia; OVCAR-8 ovarian; OVCAR-5 ovarian; OVCAR-4 ovarian; SK-OV-3 ovarian; IGROV1 ovarian; OVCAR-3 ovarian; HS 578T breast; NCI/ADR-RES ovarian; T-47D breast; BT-549 breast; MDA-MB-435 melanoma; SW-620 colon; MCF7 breast; HCT-116 colon; HCC-2998 colon; KM12 colon.
What all share (experiment): NCI-60 one-dose screen, 48 h (100 = growth as untreated, 0 = no growth, -100 = all killed)
What all share (details): 10 µM unless noted

Where “and” joins values, the source holds several entries; their conditions need not be identical. Equal values may be shown once. Compounds without any hit were thinned out: in the full panel of roughly 83,000, 20% have a hit.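 Each cell line was grown in a 96-well plate and treated with one concentration of compound for 48 hours. Values below 10 were considered active.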 Unmarked numbers belong to inactive results. Calls of active or inactive are those of the source.

As for `C=CCNC(=O)Cc1c(-c2ccc(OC)cc2)oc2c(OC)c3c(c(OC)c12)OCO3`, the growth in the test on SR leukemia was 97.4%; in the test on RPMI-8226 leukemia it was 97.5%; with OVCAR-8 ovarian, 95.9%; with OVCAR-5 ovarian, 101%; in the test with OVCAR-4 ovarian it was 102%; with SK-OV-3 ovarian, 110%. For the same compound, the growth in the test on IGROV1 ovarian is 82.3%; in the test on OVCAR-3 ovarian, 118%; with HS 578T breast, 103%; in the test on NCI/ADR-RES ovarian, 98.2%; with T-47D breast, 101%; in the test on BT-549 breast it was 100%. In addition, the growth with MDA-MB-435 melanoma was 103%; in the test on SW-620 colon, 103%; in the test with MCF7 breast, 83.9%; in the test with HCT-116 colon it was 92.8%; in the test on HCC-2998 colon it was 116%; in the test on KM12 colon, 96.2%.

Turning to `COc1cc2c(cc1OCCCOC1=C=C=C(c3ccc4c(c3)c3cc(-c5ccc(OCCCOc6cc7c(cc6OC)C(=O)N6CCC[C@H]6C=N7)cc5)ccc3n4S(=O)(=O)c3ccc(C)cc3)C=C1)N=C[C@@H]1CCCN1C2=O`, the growth was -74% (active) in the test with SR leukemia; 17.9% in the test on RPMI-8226 leukemia; 23.9% in the test with OVCAR-8 ovarian; 113% in the test on OVCAR-5 ovarian; 58.2% in the test on OVCAR-4 ovarian; 93.7% in the test with SK-OV-3 ovarian. For the same compound, the growth in the test with IGROV1 ovarian is 14%; with OVCAR-3 ovarian, 0.652% (active); in the test with HS 578T breast, 2.22% (active); in the test with NCI/ADR-RES ovarian it was 94%; in the test with T-47D breast, 37.1%; in the test with BT-549 breast it was 277%. For the same compound, the growth is 44.5% with MDA-MB-435 melanoma; 6.31% (active) in the test with SW-620 colon; 23% with MCF7 breast; 136% and 11.4% in the test on HCT-116 colon; -43.2% (active) with HCC-2998 colon; 42.1% with KM12 colon.

In the case of `CN1C(=O)/C(=C/c2ccc(C(=O)Nc3ncc(Cc4ccccc4Cl)s3)cc2)SC1=S`, the growth with SR leukemia was 35.7%; in the test with RPMI-8226 leukemia, 73.3%; in the test with OVCAR-8 ovarian, 79.3%; with OVCAR-5 ovarian, 70.5%; with OVCAR-4 ovarian, 69.6%; with SK-OV-3 ovarian it was 80.5%. For the same compound, the growth in the test with IGROV1 ovarian was 78.8%; in the test on OVCAR-3 ovarian it was 93.3%; in the test with HS 578T breast, 65.8%; in the test on NCI/ADR-RES ovarian it was 71.6%; in the test with T-47D breast, 63.4%; in the test with BT-549 breast it was 69.5%. The growth is -18.5% (active) with MDA-MB-435 melanoma; 62% with SW-620 colon; 61.8% in the test on MCF7 breast; 63.6% with HCT-116 colon; 77.5% with HCC-2998 colon; 46.1% in the test with KM12 colon.

Turning to `C#CCOc1cccc(Nc2ncc3ncn(C4CCN(C(=O)CCl)C4)c3n2)c1` (stereo not drawn), the growth in the test with SR leukemia is -1.16% [6.25 µM] (active); in the test on RPMI-8226 leukemia it was 44.1% [6.25 µM]; in the test with OVCAR-8 ovarian, 51.7% [6.25 µM]; with OVCAR-5 ovarian, 53.3% [6.25 µM]; with OVCAR-4 ovarian, 36.3% [6.25 µM]; in the test on SK-OV-3 ovarian, 73.4% [6.25 µM]. In addition, the growth in the test with IGROV1 ovarian was 1% [6.25 µM] (active); with OVCAR-3 ovarian it was -6.2% [6.25 µM] (active); with HS 578T breast it was 82.2% [6.25 µM]; in the test on NCI/ADR-RES ovarian, 78% [6.25 µM]; in the test on T-47D breast, -10.5% [6.25 µM] (active); with BT-549 breast it was 29.3% [6.25 µM]. The growth was 35.2% [6.25 µM] with MDA-MB-435 melanoma; -41.4% [6.25 µM] (active) in the test on SW-620 colon; 8.03% [6.25 µM] (active) with MCF7 breast; 0.194% [6.25 µM] (active) in the test on HCT-116 colon; 74.9% [6.25 µM] in the test with HCC-2998 colon; 87.5% [6.25 µM] with KM12 colon.

Consider `Nc1c(C(=O)Nc2ccncc2)sc2nc3c(cc12)CCCCCCCC3`, for which the growth in the test with SR leukemia is -27.5% (active); in the test on RPMI-8226 leukemia, -49% (active); in the test on OVCAR-8 ovarian, -90.6% (active); in the test with OVCAR-5 ovarian, -75.8% (active); with OVCAR-4 ovarian it was -84.6% (active); in the test with SK-OV-3 ovarian, -92.1% (active). The growth is -73.7% (active) in the test with IGROV1 ovarian; -81.8% (active) in the test on OVCAR-3 ovarian; -37.1% (active) in the test on HS 578T breast; -64.8% (active) in the test on NCI/ADR-RES ovarian; -71.2% (active) with T-47D breast; -60.8% (active) in the test with BT-549 breast. In addition, the growth in the test with MDA-MB-435 melanoma was -89.9% (active); with SW-620 colon, -69.2% (active); in the test on MCF7 breast it was -83.4% (active); with HCT-116 colon, -76.3% (active); in the test on HCC-2998 colon it was -54.3% (active); with KM12 colon, -80.4% (active).

Regarding `O=C(Nc1ncc(Cc2cccc(C(F)(F)F)c2)s1)c1ccc2c(c1)OCCO2`, the growth is 6.85% (active) in the test on SR leukemia; 17.6% in the test with RPMI-8226 leukemia; 23.2% in the test with OVCAR-8 ovarian; 37.1% in the test on OVCAR-5 ovarian; 37.1% in the test with OVCAR-4 ovarian; 35.3% in the test with SK-OV-3 ovarian. The growth in the test on IGROV1 ovarian is 23.4%; with OVCAR-3 ovarian, -8.1% (active); in the test with HS 578T breast, 21.4%; in the test with NCI/ADR-RES ovarian it was 7.71% (active); in the test with T-47D breast, 42.5%; in the test on BT-549 breast it was 35.8%. Moreover, the growth with MDA-MB-435 melanoma was 3.47% (active); with SW-620 colon it was 37%; in the test on MCF7 breast, 13.9%; in the test with HCT-116 colon, 10.9%; in the test on HCC-2998 colon, 20.3%; in the test with KM12 colon, 11.1%.
